Assay outcomes deposited in PubChem by National Center for Advancing Translational Sciences (NCATS).
This is a sample that favours compounds with a hit; in the whole collection about 2.9% have one here.
SNCA expr inh: inhibitors of alpha-synuclein (SNCA) gene expression; HEK-293 SNCA-luciferase knock-in, luminescence, 24 h; Potency, µM (highest dose often 57.2 µM), hits mostly inhibitors; hit rate 0.17% among 140,000; further: nearly all actives have a fitted effect of over 45% in size
SNCA viab count: counter-screen for SNCA expression inhibitors: cell viability | hit rate 0.12% among 150,000 | Potency, µM (doses to about 57.1 µM), hits mostly cytotoxic | HEK-293-SNCA-luc viability, GF-AFC fluorescence, 24 h; further: nearly all actives have a fitted effect of over 30% in size
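HEK-293-SNCA-luc cells (1500/well) plated 24 h, then exposed 24 h to a dilution series; GF-AFC added 30 min at 37C, fluorescence 405/540 nm; normalised to medium-only and DMSO wells, Hill fit.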
KDM5B inh: inhibitors of human KDM5B histone demethylase | hit rate 2.6% among 220,000 | KDM5B demethylase, FDH-coupled NADH fluorescence (FDH is formaldehyde dehydrogenase) | Potency, µM (titrated, usually from 57.7 µM), usual class: inhibitors; further: nearly all actives have a fitted effect of over 70% in size
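Coupled FDH/NAD⁺ fluorescence readout. KDM5BΔAP 200 nM final; compound titration, 10 min RT preincubation; substrate mix 12.5 µM H3K4me3, 25 µM 2-OG, 50 µM Fe(II), 100 µM ascorbate, 0.25 mM NAD⁺, 0.25 U/mL FDH; ΔRFU over 30 min.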
IP6K1 inhibitor: blocks human inositol hexakisphosphate kinase 1. IP6K1 kinase, ADP-Glo luminescence, 2 h; hits give low values. hit rate 0.81% among 140,000. activity change, % (series mostly up to about 58 µM); in the data active means activity change below about -25%
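ADP-Glo luminescence measures ADP made by human IP6K1 during a 2 h RT reaction with ATP/IP6 (mix at 1.3 mM/130 uM); top library doses 57.5 and 19.1 uM final.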
Numbers stand for hits; . = inactive; ? = inconclusive; / = no result given; + = active, no number; [ ] = dose if it differs, or a comment. Unless noted, the call rests on the fitted dose curve; in most records, active means well fitted curve in the direction sought with a large enough effect; inconclusive means small, poorly fitted or top-dose-only effect, or another doubt; inactive means no such curve, though single readings can be large; an effect the other way counts as inactive or inconclusive.

SMILES	SNCA expr inh	SNCA viab count	KDM5B inh	IP6K1 inhibitor
Fc1ccc(Cc2nc3nccc(-c4cccs4)n3n2)cc1	.	.	28µM	.
Cn1ccc(NC(=O)c2ccc3c(c2)NC(C)(CNCc2ccccc2)CO3)n1 (stereo not drawn)	?	?	?	.
CCc1noc(C)c1C(=O)Nc1sc(Cc2ccccc2)cc1C(=O)OC	/	/	.	/
O=C(NCCN1CCN(C(=O)c2cc(Cl)cc(Cl)c2)CC1)c1cc(Cl)cc(Cl)c1	/	/	.	/
NC(=O)c1c(OCc2c(F)cc(Br)cc2F)nsc1NC(=O)NCCCCN1CCCC1	6.1µM	?	/	.
COc1ccc(Cc2nc3nccc(-c4ccc(F)cc4OC)n3n2)cc1	.	.	18µM	.
CCCNC(=O)NCC1c2cc(OC)c(OC)cc2CCN1C(=O)NCC (stereo not drawn)	.	.	.	.
CN1CCN(C)c2cnc(-c3ccc(C(=O)N(C)C)cc3)cc2C1	.	.	35µM	.
COc1cc(/C=C(/C#N)c2ccc(C(F)(F)F)cn2)cc(OC)c1O	/	/	.	/
N#Cc1cccc(-c2cn3c(n2)N(C(=O)c2cccc(F)c2)CCC3)c1	.	.	22µM	.
Cc1ccccc1CNC(=O)CCc1ccnc(N2CCOCC2)c1	.	.	22µM	.
CC(C)CCNC(=O)c1ccc(-c2ccc(N3CCSCC3)nc2)cc1	.	.	22µM	.
CNc1ccnc(N2CCC(N3CCCC(C(=O)N4CCCC4)C3)CC2)n1 (stereo not drawn)	.	.	?	.
CC(C)(C)NC(=O)NCc1nnc2n1C(C(=O)NCc1ccc(F)cc1)CC2 (stereo not drawn)	.	.[12.5 µM]	/	.
COc1ccc(C(=O)N2CC(Oc3ccccc3-c3nc(-c4ccccc4)no3)C2)cc1	.	?	25µM	.
Cc1cn2nc(C(=O)Nc3ccc(F)c(C)c3)cc2c(N2CCSCC2)n1	.	.	32µM	.
CCC(=O)Nc1ccc(C)cc1-c1nc2ccccc2n(CC(=O)c2ccc(C)cc2)c1=O	28µM	.	.	.
C#CCNC(=O)c1nc(-c2ccc([S+](C)(=O)[O-])cc2)c2cnccn12	.	.	+	.
COCCN(C)C[C@@H]1CN(C(=O)c2ccc(-c3ccco3)cc2)C[C@@H]1CO	.	.	32µM	.
COc1cc(F)cc(-c2ncc3c(n2)OCCN(c2cccc(C(F)(F)F)c2)C3=O)c1	.	.	.	.
O=C1CC2(CCN(C(=O)c3ccc4c(c3)OCO4)CC2)Oc2ccccc21	.	.	25µM	.
COc1ccc(-c2nc(-c3c(C)noc3C)cc3c2cc(C)n3CCN(C)C)cc1OC	.	.	.	.
C=CCNC(=O)N[C@H]1C[C@H]2C(=O)Nc3ccc(/C=C/c4ccc(OC)cc4)cc3C(=O)N2C1	.	.	22µM	.
COc1ccc(C(=O)N2CCC3(CC2)CC(=O)c2ccccc2O3)cc1	.	.	32µM	.
C[C@]1(CO)[C@H]2Cc3sc(NC(=O)c4ccc(F)cc4)nc3[C@@H](CC(=O)NC3CC3)[C@]2(C)CC[C@H]1O	.	.	.	.
SMILES	SNCA expr inh	SNCA viab count	KDM5B inh	IP6K1 inhibitor
Cc1cc(-c2nccc3c(=O)cc(N(C)c4ccccc4)oc23)ccn1	.	.	?	.
COc1ccc(CN2CC(O)CN(C(=O)c3ccccc3OC)CC2=O)cc1 (stereo not drawn)	/	/	/	.
CCCN(C)C(=O)c1ccc(-c2nnc3ccc(NC(=O)C4CCC4)cn23)cc1	.	.	22µM	.
CCc1noc(-c2cccn3c(CNC(=O)c4cccnc4)nnc23)n1	.	.	32µM	.
COCC(=O)Nc1ccc(-c2c(C(C)C)nn(-c3cccc(F)c3)c2OC(C)=O)cc1	.	.	.	.
Cn1nc(C(=O)NCCc2ccc(Cl)cc2)c2c1-c1ccccc1SC2	?	.	?	.
COc1cccc(NC(=O)c2ccc3c(c2)NC(C)(COc2ccc4[nH]ccc4c2)CO3)c1 (stereo not drawn)	?	.	32µM	.
CNC(=O)c1cc(C)nc2onc(C3CCN(C(=O)Nc4ccccc4)CC3)c12	/	/	/	.
O=C(C1CCC(=O)N(C2CCCC2)C1)N1CCN(c2nccs2)CC1 (stereo not drawn)	.	.	.	.
O=C(c1ccc(C(F)(F)F)cc1)N1CCC(C(=O)N2CCC(c3nc4ncccc4[nH]3)C2)CC1 (stereo not drawn)	.	.	/	.
COCCN(Cc1cc2ccc(C)cc2[nH]c1=O)C(=O)c1ccc(OC)c(OC)c1	/	/	.	/
COc1ccc(-c2cnc3[nH]cc(CC(=O)N4CCC(OC)CC4)c3c2)cc1	.	.	35µM	.
CCOC(=O)CC1(NC(=O)N2CCCCCC2c2ccc(C)s2)CCCCC1 (stereo not drawn)	/	/	.	/
O=S(=O)(c1ccccc1)c1nc(-c2cccs2)oc1N1CCOCC1	/	/	.	/
CC(=O)Oc1c(-c2ccc(NC(=O)CC(C)C)cc2)c(-c2ccc(F)cc2)nn1-c1ccc(F)cc1	.	.	28µM	.
COc1ccc(-c2cc(C(=O)N3CCOCC3)c3c(C4CCCN4)nn(C)c3n2)cc1 (stereo not drawn)	.	.	?	.
CC(C)NC(=O)c1nc(-c2ccc(Cl)cc2)c2ccccn12	.	.	89µM	.
O=C(Cc1c[nH]c2ncc(-c3ccccc3)cc12)NCCCn1ccnc1	.	.	40µM	.
COc1ccc(-c2cnc3[nH]cc(CC(=O)N4CCCC4)c3c2)cc1	.	.	35µM	.
Cc1cccc(NC(=S)NCc2ccc(Cl)cc2)c1	/	/	.	/
CCOc1ccccc1CNC(=O)c1cccc(NC(=O)c2nnc(C)s2)c1	/	/	.	/
O=C(O)CCSCC(=O)c1ccc(Br)cc1	/	/	.	/
COc1cccc(NC(=O)c2cc3c(N4CCCC4)nc(C)cn3n2)c1	.	?	35µM	.
CN(C)C(=O)N1CCN(c2nccc(Nc3ccccc3Cl)n2)CC1	.	.	/	.
Cc1cc2c(-c3cccnc3)nc(-c3c(C)noc3C)cc2[nH]1	.	.	28µM	.
SMILES	SNCA expr inh	SNCA viab count	KDM5B inh	IP6K1 inhibitor
CC(C)CNC(=O)c1cc(C2CC2)nc2c1c(C1CCNC1)nn2C (stereo not drawn)	.	.	89µM	.
Cc1ncoc1C(=O)N1CCCC(CCc2ccc(F)c(F)c2)C1 (stereo not drawn)	.	.	.	.
CC(C)Oc1ccccc1CN1CCC2(CC1)CN(c1ncccn1)CC2CO (stereo not drawn)	.	.	?	.
CCOc1ccc(-c2nc(Cn3nnc(C(=O)Nc4cccc(Cl)c4)c3N)c(C)o2)cc1OC	/	/	.	/
CN(CCc1ccccn1)c1ncccc1CNC(=O)c1cc(C2CC2)no1	.	.	.	.
O=C(N[C@H]1CCN2C(=O)N(c3cccc4nsnc34)C(=O)[C@@H]2C1)c1ccc(F)c(Cl)c1	?	.	32µM	.
COc1ccc(-c2cn(C)c(=O)n3cc(CN4CCNC(=O)C4)nc23)cc1	.	.	28µM	.
CCN1CCN(C(=O)c2cn3cc(-c4ccc(C)cc4)sc3n2)CC1	.	.	/	.
CC(=O)Nc1ccc(NC(=S)NC(NC(=O)c2cccc(C)c2)C(Cl)(Cl)Cl)cc1 (stereo not drawn)	/	/	.	/
COc1ccc(CN2Cc3[nH]cnc3C[C@H]2c2nc(-c3ccncc3)no2)cc1	.	.	28µM	.
CCc1ccccc1-n1nc(-c2c(C)nc3scc(CC(=O)N4CCCC4)n3c2=O)cc1C	.	.	32µM	.
CC1=C[C@@H](CN2CCC(C)CC2)[C@H](C(C)C)C[C@H]1Cc1nnc(-c2cccnc2)o1	.	.	.	.
CC(C)c1ccc(-c2nc(-c3cccnn3)no2)c(=O)[nH]1	.	.	22µM	.
